# Measured values from the OligoGym collection.
# Target: ALDH1A3
# Experiment: pooled miR-30 sensor sort-seq; sequence = guide strand
# Settings: shRNA
# Note: reference of the scale not given here.
row,Sequence,sensor-assay potency score (higher = more potent)
1,TTTGTGAACACGGCTGCTGTGA,-0.151
2,ATAAATATCTTGGTGAACTTGA,-0.0326
3,TTTCCTGACATTTTAAAGCCAC,-0.397
4,TTGAAGGGTTACATGTAGCAAA,-0.786
5,TATCTTGGTGAACTTGACCTCC,0.362
6,TAGTCGGTGCTATTCGCTCTTT,-0.888
7,TCATTGTTGATAAATATCTTGG,-0.45
8,TCTTTTTATCACTTCTTCGATA,-0.674
9,TTTATCACTTCTTCGATACTTT,-0.132
10,ATTGTTGATAAATATCTTGGTG,-0.0591
11,TTTTTGTGAACACGGCTGCTGT,-0.433
12,TCTGTTTTGACATCGAAGGGGT,0.173
13,TTTTTTGTGAACACGGCTGCTG,0.356
14,TTTCTTGGCATACTCCACGCTC,-0.65
15,TTGGTTGAAGAACACTCCCTGA,-0.48
16,TTTTGTCGAACTGCTTTTGATC,-0.787
17,TAGCAGTTGATCCAGACCGTTC,-1.2
18,TTGTTGATAAATATCTTGGTGA,0.169
19,TAAGATTTTGTCGAACTGCTTT,0.131
20,TTCGATACTTTTGAACTTCAGT,-0.228
